High-throughput results (PubChem BioAssay)
IP6K1 inhibitor – IP6K1 kinase inhibition; Q92551; IP6K1 kinase, ADP-Glo luminescence, 2 h; stronger effect = lower value; activity change, % (series mostly up to about 58 µM); 140,000 tested, 0.81% active; AID 1645851; in the data active = activity change below about -25%; also: % is scaled to controls: 0 for no effect and ±100 for the full control effect
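ADP-Glo luminescence measures ADP made by human IP6K1 during a 2 h RT reaction with ATP/IP6 (mix at 1.3 mM/130 uM); top library doses 57.5 and 19.1 uM final.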
SNCA viab count – reduces viability of HEK-293 SNCA reporter cells | HEK-293-SNCA-luc viability, GF-AFC fluorescence, 24 h | Potency, µM (highest dose often 57.1 µM), for the others: top-dose activity change, negative = cytotoxicity, most hits filed as cytotoxic | 150,000 tested, 0.12% active | AID 1671193;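 also: potency is read from the fitted curve at half-maximal effect; 0% = DMSO-treated cells and -100% = medium-only wells without cells; nearly all actives have a fitted effect of over 30% in size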
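Cytotoxicity counterscreen: after 24 h compound treatment of genome-edited SNCA-luciferase HEK-293 cells, live-cell protease substrate GF-AFC read by fluorescence after 30 min; activity scaled between DMSO (0%) and medium-only (-100%), curves Hill-fitted.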
KDM5B inh – inhibitors of human KDM5B histone demethylase; Q9UGL1; KDM5B demethylase, FDH-coupled NADH fluorescence (FDH is formaldehyde dehydrogenase); Potency, µM (titrated, usually from 57.7 µM), usual class: inhibitors; 220,000 tested, 2.6% active; AID 1347165; also: potency is read from the fitted curve at half-maximal effect; 0% is about no effect; nearly all actives have a fitted effect of over 70% in size
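Measured: NADH fluorescence change, 30 min, RT. System: KDM5BΔAP 200 nM final, H3K4me3 peptide, α-KG, Fe(II), ascorbate, NAD⁺ plus FDH, pH 7.5 HEPES. Compounds: titrated, 10 min pre-incubation with enzyme.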
SNCA expr inh – reduces expression of the alpha-synuclein gene | HEK-293 SNCA-luciferase knock-in, luminescence, 24 h | Potency, µM (top dose mostly 57.2 µM), inactives show at the highest dose activity change, negative = inhibition, usual class: inhibitors | 140,000 tested, 0.17% active;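 also: potency is read from the fitted curve at half-maximal effect; plate controls were DMSO cells for no effect and cell-free wells for full effect; nearly all actives have a fitted effect of over 45% in size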
Starred values were filed as active, the others as inactive; [ ] = another dose, or the depositor's remark. This is a sample that favours compounds with a hit; in the whole collection about 2.8% have one here. Unless noted, calls follow the shape of the dose curve; as a rule, active = well fitted curve in the direction sought with a large enough effect; inconclusive = small, poorly fitted or top-dose-only effect, or another doubt; inactive = no such curve, though single readings can be large; an effect the other way counts as inactive or inconclusive.

`O=C1[C@@H]2C[C@@H](CN2Cc2nccs2)Oc2ccccc2N1Cc1ccc(OC(F)(F)F)cc1` gave IP6K1 inhibitor 0, SNCA viab count -20%, KDM5B inh 28µM* and SNCA expr inh -15%.
Screening COc1ccc(-c2cc3c(=O)n(CCNC(=O)c4ccc(C)s4)ccn3n2)cc1 returned IP6K1 inhibitor 6, SNCA viab count -4%, KDM5B inh inactive and SNCA expr inh 55%.
Screening CN(C)c1ncc2c(n1)C(C)(C(=O)NCCOc1ccccc1)CCC2 (centres undefined) returned IP6K1 inhibitor 5, SNCA viab count -8%[87.6 µM], KDM5B inh 32µM* and SNCA expr inh 12%[87.6 µM].
Screening Fc1cnc(N2CCCC(OCc3cccnc3)C2)nc1N1CCOCC1 (centres undefined) returned IP6K1 inhibitor -3, SNCA viab count -6%, KDM5B inh 28µM* and SNCA expr inh -12%.
Screening CCOc1ccccc1NC(=O)C(=O)c1c[nH]c2c(CC)cccc12 returned KDM5B inh inactive.
Cc1ccc(-c2ccc3nnc(CNC(=O)Cc4cccc(F)c4)n3n2)cc1 was read as IP6K1 inhibitor -9, SNCA viab count 1%, KDM5B inh inconclusive and SNCA expr inh inconclusive.
Screening NC(=O)C1CCCCN1C(=O)c1nn(-c2ccccc2)c(=O)c2ccccc12 (centres undefined) returned KDM5B inh inactive.
`COc1ccc(Cn2c(=O)c3ccnn3c3ccc(C(=O)NCc4cccnc4)cc32)cc1` gave IP6K1 inhibitor 8, SNCA viab count 1%, KDM5B inh inconclusive and SNCA expr inh -9%.
Screening O=C(c1ccc(Cl)cc1)N1CCC(n2cc(-c3ccccn3)[nH]c2=O)CC1 returned IP6K1 inhibitor 5, SNCA viab count 2%, KDM5B inh 45µM* and SNCA expr inh 1%.
For O=C(NCC1CCCO1)c1ccc2oc(-c3ccc(C(F)(F)F)cc3)nc2c1 (centres undefined) the results were IP6K1 inhibitor -1, SNCA viab count -3%, KDM5B inh 25µM* and SNCA expr inh 88%.
Screening Cn1nc(C2CCNC2)c2c(C(=O)NC3CC3)cc(C3CC3)nc21 (centres undefined) returned IP6K1 inhibitor 0, SNCA viab count 9%, KDM5B inh 100µM* and SNCA expr inh 1%.
Screening CN(C)c1ncc2c(n1)C(C)(C(=O)NCC1CC1)CCC2 (centres undefined) returned IP6K1 inhibitor 29, SNCA viab count 2%[87.6 µM], KDM5B inh 32µM* and SNCA expr inh -25%[87.6 µM].
For CCCCn1nc(C(=O)Nc2cccc(C)c2C)c2ccccc2c1=O the results were KDM5B inh inactive.
O=C(c1cc(Br)cn2ccnc12)N1CCC(N2CCCCCC2=O)CC1 was read as IP6K1 inhibitor -8, SNCA viab count 7%, KDM5B inh 25µM* and SNCA expr inh 27%.
`CCOCC1(C)COc2ccc(C(=O)NCCc3ccccc3)cc2N1` (centres undefined) gave IP6K1 inhibitor -10, SNCA viab count 7%[87.6 µM], KDM5B inh 40µM* and SNCA expr inh 71%[87.6 µM].
For O=C(c1ccccc1-c1nn[nH]n1)N1CCN(CCN2CCOCC2)CC1 the results were IP6K1 inhibitor -5, SNCA viab count 2%, KDM5B inh inactive and SNCA expr inh 14%.
Cc1ccsc1/C=C(/C#N)C(=O)NC1CCCCC1C (centres undefined) was read as KDM5B inh inactive.
Screening CCn1ncc(CN(C)C(=O)CC2C(=O)NCCN2C(C)C)c1C (centres undefined) returned IP6K1 inhibitor -7, SNCA viab count 4%, KDM5B inh 32µM* and SNCA expr inh -1%.
`O=C(NCc1ccc(F)cc1)c1nc(-c2ccc(F)cc2)c2ccccn12` gave IP6K1 inhibitor 7, SNCA viab count -4%, KDM5B inh 32µM* and SNCA expr inh 9%.
Screening CN(C)CC(=O)N1Cc2ccccc2CC2(CCCN(CC3CCNCC3)C2)C1 (centres undefined) returned IP6K1 inhibitor 12, SNCA viab count -14%, KDM5B inh inconclusive and SNCA expr inh 3%.
`Cc1cccc(-c2cccc(CN3CCC(NC(=O)c4cccc(Cl)c4)CC3)c2)c1` gave IP6K1 inhibitor 3, SNCA viab count inconclusive and SNCA expr inh inconclusive.
CC(C)S(=O)(=O)CCNc1nccc(-c2cccnc2)n1 was read as IP6K1 inhibitor -4, SNCA viab count 5%, KDM5B inh 32µM* and SNCA expr inh inconclusive.
